Assay results as given in PubChem BioAssay AID504840 (Johns Hopkins Ion Channel Center, 2011).
Hit rate of the full screen: of about 1,500 compounds, about 890 (59%) were called active.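 The calls were made as follows: active = inhibition of the choline-evoked signal at any tested dose together with a fitted dose-response curve; inactive = no inhibition at any dose or no curve.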 The set was probably picked from earlier hits. These entries were drawn from the full list. Entries with a potency or affinity are not part of this list.

molecular target: High affinity choline transporter 1 (Homo sapiens) (UniProt Q9GZV3); assay: human choline transporter blockers, potency – cell-based, 5-point CRC, membrane potential dye, dose response (AID 504840); details: HEK293-CHT, choline-induced depolarization, CHT with LV-to-AA double alanine mutation; series mostly up to 37 µM; inhibition: at the top concentration;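 also: 0% = buffer-only response and 100% = EC90 choline response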
Sequence (Q9GZV3 whole entry, looked up): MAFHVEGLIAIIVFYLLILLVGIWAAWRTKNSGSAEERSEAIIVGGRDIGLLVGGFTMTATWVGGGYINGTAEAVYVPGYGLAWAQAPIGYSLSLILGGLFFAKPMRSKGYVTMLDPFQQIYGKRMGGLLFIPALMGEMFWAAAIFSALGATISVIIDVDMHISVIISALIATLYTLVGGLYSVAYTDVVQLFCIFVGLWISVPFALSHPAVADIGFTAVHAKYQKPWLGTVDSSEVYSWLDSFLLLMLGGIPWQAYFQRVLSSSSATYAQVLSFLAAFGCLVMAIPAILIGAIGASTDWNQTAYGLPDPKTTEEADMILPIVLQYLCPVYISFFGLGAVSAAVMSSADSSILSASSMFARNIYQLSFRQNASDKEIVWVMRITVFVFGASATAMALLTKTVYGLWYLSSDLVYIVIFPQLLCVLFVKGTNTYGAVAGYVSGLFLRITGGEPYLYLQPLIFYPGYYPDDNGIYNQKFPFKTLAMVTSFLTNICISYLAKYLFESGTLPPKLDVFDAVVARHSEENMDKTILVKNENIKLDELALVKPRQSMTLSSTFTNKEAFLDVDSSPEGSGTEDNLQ

inhibition, inactive:
COc1ccc2c(c1)-c1c(ssc1=S)C(C)(C)N2 39.6%, CC(C)OC(=O)CN1CCN(S(=O)(=O)c2cc(Cl)ccc2Cl)CC1 39%, CC(=O)c1ccc(S(=O)(=O)N(C)C(C)CCc2ccco2)cc1 (stereo not given) 28.6%, Cc1ccc(C(C)NC(=S)NCc2ccc(F)cc2)cc1C (stereo not given) 40.9%, COc1cccc(NC(=S)N(Cc2ccc(C(=O)O)cc2)Cc2ccc(OC)c(OC)c2)c1 48.2%, CCN(CC)CCCN(C(=O)c1ccco1)c1nc(-c2ccc(Cl)cc2)cs1 42.7%, CCCCNC(=O)c1onc(CSc2ccc(C(C)C)cc2)c1C(=O)O 17.3%, O=C1c2ccccc2-c2cccnc21 60.6%, O=[N+]([O-])c1ccc(Nc2ccccc2O)c2nonc12 42.7%, CCc1ccc(N/C(=N/c2nc(C)cc(C)n2)NC(C)=O)cc1 16.7%, Cc1ccc2nc(Nc3ccccc3)cc(C)c2c1 64.7%, CCSc1nnc2n1C(C)(C)Cc1ccccc1-2 23%, CCOc1ccc(OCc2ccc(C(=O)N3CCCC3)o2)cc1 50.7%, COc1ccc(C2CC(c3ccc(Br)cc3)=NN2C(=O)CN2CCCC2)cc1 (stereo not given) 51%, COc1ccc(C2SCC(=O)N2CCc2ccc(OC)c(OC)c2)cc1 (stereo not given) 24%, CC(=O)N1c2ccc(S(=O)(=O)NCc3ccccc3Cl)cc2CC1C (stereo not given) 33%, CCOC(=O)N1CCN(C(=O)c2ccc3nc(N4CCC(C)CC4)sc3c2)CC1 40.3%, CCOC(=O)c1oc2nc(C(C)C)c3c(c2c1N)CCC3 56.5%, CCCc1nc2oc(C(=O)OCC)c(N)c2c2c1COC(C)(C)C2 54.8%, OCCn1nc(-c2ccccc2)cc1-c1ccccc1 17.9%, Cc1ccc(CNc2ncc(-c3ccccc3)n2C)o1 75.2%, Cn1c(SCC(=O)N2CCN(c3ccccc3)CC2)nnc1-c1ccccc1 27.7%, CS(=O)(=O)Nc1ccccc1C(=O)NCCSc1ccccc1 18.1%, COc1ccc(C(=O)C2CCCN(C(=O)C3=CCCC3)C2)c(C)c1 (stereo not given) 23.5%, COc1ccc(NC(=O)N2CCC(n3cnc4ccccc43)CC2)cc1 50.6%, COc1ccc(C(=O)C2CCCN(C(=O)c3noc4c3CCCC4)C2)cc1F (stereo not given) 63.6%, CCC1CCCCN1CCCNC(=O)c1ccc2c(c1)c(C)c(C)n2C (stereo not given) 54.9%, O=C(Nc1cccnc1)c1ccc(COc2ccccc2Cl)o1 33.4%, CCN(CC)C(=O)c1ccc(COc2ccccc2Br)o1 65.5%, Cc1ccc(S(=O)(=O)NC(=O)COc2cc(C)ccc2C(C)C)cc1 52.6%, Cc1ccc(S(=O)(=O)CC(O)COc2ccc(F)cc2Cl)cc1 (stereo not given) 22.4%, CCN(CC)S(=O)(=O)c1ccc(OC)c(NC(=S)Nc2ccc(C)c(C)c2)c1 55.9%, Cc1ccc(S(=O)(=O)N2CCC(=O)N(CCOCc3ccc(F)cc3)CC2)cc1 43.1%, Cc1ccc(-c2nnc(N3CCCCC3)c3ccccc23)cc1S(=O)(=O)N1CCN(C)CC1 63.7%, Cc1ccc(C)c(S(=O)(=O)C(C#N)c2nc3ccccc3nc2N2CC(C)OC(C)C2)c1 (stereo not given) 27.3%, COc1cc(OC)cc(C(=O)NC(=S)NNC(=O)[C@H]2C[C@@H]2c2ccccc2)c1 40.3%, CS(=O)(=O)c1ncc(Cl)c(C(=O)Nc2ccc(OC(F)F)cc2)n1 58.6%, CS(=O)(=O)c1ncc(Cl)c(C(=O)Nc2ccc(N3CCOCC3)cc2)n1 47.9%, Cc1nn(CC2CC2)c(=O)n1-c1ccc(Oc2ccccc2)cc1 38.3%, N#Cc1c(Cl)cccc1N1CCCC1 31.6%, C[C@@H](NCCc1ccc(O)cc1)[C@@H](O)c1ccc(O)cc1 45.4%, CC(C)NCC(O)c1ccc(O)c(O)c1 (stereo not given) 69.8%, CCc1ccccc1NC(=O)C1CC(c2ccc(OC)cc2)=NO1 (stereo not given) 74.4%, N#CCCn1cc(/C=C2\NC(=S)N(c3ccccc3)C2=O)c(-c2ccc(F)cc2)n1 57.6%, Cc1ccc(C(=O)N/C(=C\c2cccs2)c2nc3ccccc3[nH]2)cc1 11.9%, CSc1ccc(C(=O)C2CCCN(C(=O)c3ccsc3)C2)cc1 (stereo not given) 56.5%, COc1ccc(C(=O)N2CCCC(O)C2)cc1OC1CCN(C(C)C)CC1 (stereo not given) 62.6%, CC(C)(C)CC(=O)NCCc1csc(-c2ccccc2)n1 41.1%, N#C/C(=N\Nc1cccc(C(F)(F)F)c1)C(=O)c1ccsc1 41.5%, CC[N+]1(CC)CC2=Cc3c(ccc4ccccc34)C(C)C2C1 (stereo not given) 52.3%, CC(=O)N(C)c1ccc(NC(=O)C(Sc2ccccc2)c2ccccc2)cc1 (stereo not given) 37%, CC(C)(C)C(=O)/C(C#N)=C/c1ccc(O)cc1 26.3%, Cc1ccc(S(=O)(=O)Oc2ccccc2/C=C2/SC(=O)NC2=O)cc1 45%, Cc1ccc(S(=O)(=O)Oc2cccc(/C=N/n3cnnc3)c2)cc1 25.6%, CCCC1=NN2C(=N)/C(=C\c3ccc(SCc4ccco4)o3)C(=O)N=C2S1 51%, CS(=O)(=O)C1=NN2C(=N)/C(=C\c3ccc(OC(=O)c4ccco4)cc3)C(=O)N=C2S1 59.2%, Cc1ccc(S(=O)(=O)Oc2ccccc2/C=C2\SC(=O)NC2=O)cc1 32.3%, CC(C)CS(=O)(=O)C1=NSC2=NC(=O)/C(=C\c3ccc(OC(=O)c4ccco4)cc3)C(=N)N21 46%, COc1ccc(/C=C/C(=O)NC2CCCCCCC2)cc1S(=O)(=O)N1CCOCC1 59%, Cc1ccccc1NC(=O)c1ccc(C)c(S(=O)(=O)N2CCN(C)CC2)c1 60.5%, CCOc1ccc(Br)cc1S(=O)(=O)N1CCCC1 36.7%, Oc1ccc(/C=N/n2c(-c3ccccc3)n[nH]c2=S)cc1Br 8.27%, CN(c1ccc(O)cc1)c1nc(-c2cccs2)cs1 23.4%, COc1ccc(C(=O)NCc2ccon2)cc1OC1CCN(C(C)C)CC1 57.9%, COc1cc(CNCCc2ccccc2)cc(Br)c1OCC(=O)Nc1ccccc1C 37.7%, Cn1c(SCc2nc3ccccc3s2)nnc1-c1cccs1 18.9%, CC(=O)Nc1ccc(S(=O)(=O)Nc2nc3ccccc3nc2Nc2ccc(N)cc2)cc1 27.9%, COc1ccc(-c2nnc(CSc3nc4ccccc4c(=O)n3CC3CCCO3)o2)cc1OC (stereo not given) 57.4%, CC(C)(C)NS(=O)(=O)c1ccc(N2C(=O)c3ccccc3C2=O)cc1 29.7%, Cc1noc(C)c1C(=O)Nc1sc(C)c(-c2ccccc2)c1C#N 36.6%
